Screens (PubChem)
The list is not random: actives were taken first. Their share in the collection is about 1.3%.
CCHF vOTU inh-1 – CCHFV vOTU protease inhibitors, primary screen, biochemical, Pep-AMC substrate, fluorescence. inhibition, % at 11.5 µM. actives 0.55% (n = 370,000). Crimean-Congo hemorrhagic fever virus L polyprotein viral ovarian tumor (vOTU) protease …. AID 651958, 2012
Sa ugtP lethal – growth inhibition of ugtP-null S. aureus, primary screen, RN4220 ugtP deletion, OD600; actives 0.54% (n = 330,000); 16 h; growth inhibition, % (concentration not given with the values); in the data active means growth inhibition above about 68%
3CLpro inhibitor – SARS-CoV 3CLpro protease inhibitors, primary screen, biochemical, quenched FRET; Replicase polyprotein 1ab (Severe acute respiratory syndrome coronavirus), P0C6X7; recombinant SARS-CoV 3CLpro, quenched FRET peptide cleavage; inhibition, % at 6 µM; actives 0.14% (n = 290,000); in the data active means inhibition above about 12%
Mtb bLac sens – beta-lactam sensitization of Mtb H37Rv, H37Rv; M. tuberculosis H37Rv growth with meropenem, percent inhibition; inhibition, % at 25 µM; actives 0.27% (n = 330,000); AID 434955, 2010; call rule not given here;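 further: growth measured after seven days incubation then overnight dye step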
MazEF act – activators of E. coli MazEF toxin-antitoxin RNase, primary screen, biochemical, fluorescence, uHTS; actives 0.32% (n = 350,000); AID 504720, 2011; FAM/BHQ RNA-DNA oligo cleavage fluorescence, 5 h; activation, % at 20 µM; in the data active means activation above about 50%
Target sequence (P0AE70 whole entry, looked up): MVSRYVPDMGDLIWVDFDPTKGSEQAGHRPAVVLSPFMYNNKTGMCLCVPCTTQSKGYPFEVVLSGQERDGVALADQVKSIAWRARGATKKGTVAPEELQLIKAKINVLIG
Sa RN4220 lethal – growth inhibition of S. aureus RN4220, primary screen, OD600 | inhibition, % (test concentration not listed) | 16 h | actives 0.33% (n = 330,000); in the data active means inhibition above about 85%
CCHF vOTU inh-2 – CCHFV vOTU protease inhibitors, confirmation, biochemical, Pep-AMC substrate, fluorescence. actives 17% (n = 1,900). Recombinant CCHFV vOTU. shares compounds with CCHF vOTU inh-1. inhibition, % at 11.5 µM
Large screens that a line does not name were inactive (follow-up assays come after a bar, where shown). Unless noted, no stated cut-off is given here; in the data, active means inhibition above about 30%; inactive means the rest.

O=C(CNC(=O)c1ccccc1)NN=Cc1ccc([N+](=O)[O-])s1	none (no result: CCHF vOTU inh-1, 3CLpro inhibitor, Mtb bLac sens, MazEF act)
O=C(Oc1cc(=O)oc2c1c(=O)n1c3c(cccc23)CC1)c1ccc(F)cc1	none (no result: Sa ugtP lethal, Sa RN4220 lethal)
CC12CCC(C(=NO)C1=NO)C2(C)C (configuration not stated)	none (no result: 3CLpro inhibitor, Mtb bLac sens)
CN1CCc2nc(SCC(=O)Nc3ccc(OC(F)(F)F)cc3)c(C#N)c(-c3cccs3)c2C1	CCHF vOTU inh-1 35 | CCHF vOTU inh-2 inactive
CCCCn1c(N)c(N(CC)C(=O)c2ccccc2F)c(=O)[nH]c1=O	CCHF vOTU inh-1 33 | CCHF vOTU inh-2 inactive
Cc1ccc(Cc2c(-c3cccc(Br)c3)nc3ccc(Cl)cn23)cc1	CCHF vOTU inh-1 39.6 (no result: Sa ugtP lethal, 3CLpro inhibitor, Mtb bLac sens, MazEF act, Sa RN4220 lethal) | CCHF vOTU inh-2 inactive
NCCCCC1NC(=O)C(CCC(=O)O)NC(=O)c2cc([N+](=O)[O-])cc(I)c2OCCC(C(N)=O)NC1=O (configuration not stated)	none (no result: CCHF vOTU inh-1, 3CLpro inhibitor, Mtb bLac sens, MazEF act)
CC1(C)c2[nH]c3ccccc3c2CC2C(=O)N(c3cc(F)ccc3F)C(=O)N21 (configuration not stated)	none (no result: CCHF vOTU inh-1, 3CLpro inhibitor, Mtb bLac sens, MazEF act)
Cc1ccccc1-c1cc2c(nn1)-c1ccccc1C2=O	CCHF vOTU inh-1 96 | CCHF vOTU inh-2 94
O=C(O)CSc1cc(NS(=O)(=O)c2ccc(Cl)cc2)c2ccccc2c1O	CCHF vOTU inh-1 104 (no result: Sa ugtP lethal, Sa RN4220 lethal) | CCHF vOTU inh-2 95
CC(=O)c1cc(Cl)ccc1OC(=O)c1ccco1	none
CC(=NNc1ccc(C(=O)O)cc1)c1ccc(S(=O)(=O)NCc2ccco2)cc1	none (no result: CCHF vOTU inh-1, 3CLpro inhibitor, Mtb bLac sens, MazEF act)
COc1ccc(S(=O)(=O)Nc2cc(SCC(=O)O)c(O)c3ccccc23)cc1	CCHF vOTU inh-1 102 | CCHF vOTU inh-2 39
N#C/C(=C(/O)COC(=O)c1ccccc1O)c1nc2ccccc2s1	none (no result: Sa ugtP lethal, Sa RN4220 lethal)
N#CCC(Cc1ccccc1)N1CCC(NC(=O)OCc2ccccc2)CCC1=O (configuration not stated)	none (no result: CCHF vOTU inh-1, 3CLpro inhibitor, Mtb bLac sens, MazEF act)
Cc1ccc(S(=O)(=O)Nc2nc3c(s2)C(=O)CC(C)(C)C3)cc1	CCHF vOTU inh-1 30 | CCHF vOTU inh-2 inactive
O=c1cc2c(nn1Cc1cccc(Cl)c1)-c1ccccc1CC2	none
CC1C/C(=C\c2ccccc2[N+](=O)[O-])c2nc3ccccc3c(C(=O)O)c2C1 (configuration not stated)	CCHF vOTU inh-1 32 | CCHF vOTU inh-2 inactive
Oc1ccc(C=NN2CCN(c3ccccn3)CC2)cc1	none (no result: CCHF vOTU inh-1, 3CLpro inhibitor, Mtb bLac sens, MazEF act)
CC(C)N(C)C1=CC(=O)C(N(C)C(C)C)=CC1=O	CCHF vOTU inh-1 44 (no result: 3CLpro inhibitor, Mtb bLac sens) | CCHF vOTU inh-2 inactive
CCOC(=O)N1CCN(c2ccc(C(C)=O)cc2F)CC1C (configuration not stated)	CCHF vOTU inh-1 31 | CCHF vOTU inh-2 inactive
C#CCOCCOCCOCCNc1nc(N2CCN(C(=O)C(CCC(=O)O)n3cc(C(N)Cc4ccc(O)cc4)nn3)CC2)nc(N2CCN(C(=O)C(CCCCN)n3cc(C(N)C(C)CC)nn3)CC2)n1 (configuration not stated)	none (no result: CCHF vOTU inh-1, 3CLpro inhibitor, Mtb bLac sens, MazEF act)
CCOC1OC(C(=O)Nc2ccccc2)=CC(c2ccc(C(F)(F)F)cc2)C1CCCO (configuration not stated)	none (no result: CCHF vOTU inh-1, 3CLpro inhibitor, Mtb bLac sens, MazEF act)
O=C1c2[nH]nc(-c3ccccc3O)c2C(c2ccccc2)N1Cc1ccco1 (configuration not stated)	none
Nc1c2c(=O)[nH]c(O)cc2nn1-c1ccccc1	CCHF vOTU inh-1 63 (no result: 3CLpro inhibitor, Mtb bLac sens) | CCHF vOTU inh-2 inactive
COc1ccc(-c2nn(CCC#N)cc2C=NO)cc1	none (no result: CCHF vOTU inh-1, 3CLpro inhibitor, Mtb bLac sens, MazEF act)
